Assay results: PubChem BioAssay (Tox21)
Inconclusive results are not listed. Activity calls are given as the source filed them. Unless noted, calls come from the whole dose curve; as a rule, active = well fitted curve in the direction sought with a large enough effect in the repeat runs; inconclusive = weak or mixed curves; inactive = flat fitted curve, though single readings scatter.

Legend:
[1] = qHTS assay to test for compound auto fluorescence at 535 nm (green) in HEK293 cells (AID 720680)
[2] = qHTS assay to test for compound auto fluorescence at 460 nm (blue) in HEK293 cell free culture (AID 720681)
Procedure, shortened: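 Compounds were added to cell-free DMEM with 10% FBS and fluorescence read directly. The blue channel used 405 nm excitation and 460 nm emission, with triamterene as the reference fluorophore.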

[3] = qHTS assay to test for compound auto fluorescence at 535 nm (green) in HEK293 cell free culture (AID 720682)
Procedure, shortened: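 Fluorescein serves as the green reference fluorophore; each compound's intrinsic emission at 535 nm (excitation 485 nm) is reported as an equivalent amount of that dye, measured in serum-containing DMEM without cells.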

[4] = qHTS assay to test for compound auto fluorescence at 590 nm (red) in HEK293 cell free culture (AID 720683)
Procedure, shortened: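 Cell-free wells of DMEM with 10% FBS received compound, and intrinsic fluorescence was read at excitation/emission 540/590 nm. Values expressed as equivalence to Rose Bengal sodium.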

[5] = qHTS assay to test for compound auto fluorescence at 590 nm (red) in HepG2 cell free culture (AID 720684)
Procedure, shortened: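 Auto fluorescence equivalency versus Rose Bengal sodium, red channel Ex/Em 540/590 nm; compounds in cell-free MEM/10% FBS; DMSO vehicle control.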

[6] = qHTS assay to test for compound auto fluorescence at 460 nm (blue) in HepG2 cell free culture (AID 720685)
Procedure, shortened: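 Cell-free plates of MEM plus 10% FBS received 23 nL compound or DMSO vehicle; blue-channel (405/460 nm) intensity scored against triamterene as reference fluorophore.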

[7] = qHTS assay to test for compound auto fluorescence at 535 nm (green) in HepG2 cell free culture (AID 720686)
[8] = qHTS assay to test for compound auto fluorescence at 460 nm (blue) in HepG2 cells (AID 720687)
Procedure, shortened: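 HepG2 cells in MEM with 10% FBS, attached overnight at 37 C, were exposed to compound or DMSO for 1 hr at 37 C, 5% CO2. Blue fluorescence was read at 405/460 nm, with triamterene as reference fluorophore.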

[9] = target: Glucocorticoid receptor (Homo sapiens) (UniProt P04150); test: qHTS assay to identify small molecule agonists of the glucocorticoid receptor (GR) signaling pathway (AID 720691; active = well fitted activation curve with a large enough effect in the signal ratio in the repeat runs, not every such curve was filed as active; the % refers to the signal ratio)
Chain of Glucocorticoid receptor (Homo sapiens) (P04150 whole entry, looked up): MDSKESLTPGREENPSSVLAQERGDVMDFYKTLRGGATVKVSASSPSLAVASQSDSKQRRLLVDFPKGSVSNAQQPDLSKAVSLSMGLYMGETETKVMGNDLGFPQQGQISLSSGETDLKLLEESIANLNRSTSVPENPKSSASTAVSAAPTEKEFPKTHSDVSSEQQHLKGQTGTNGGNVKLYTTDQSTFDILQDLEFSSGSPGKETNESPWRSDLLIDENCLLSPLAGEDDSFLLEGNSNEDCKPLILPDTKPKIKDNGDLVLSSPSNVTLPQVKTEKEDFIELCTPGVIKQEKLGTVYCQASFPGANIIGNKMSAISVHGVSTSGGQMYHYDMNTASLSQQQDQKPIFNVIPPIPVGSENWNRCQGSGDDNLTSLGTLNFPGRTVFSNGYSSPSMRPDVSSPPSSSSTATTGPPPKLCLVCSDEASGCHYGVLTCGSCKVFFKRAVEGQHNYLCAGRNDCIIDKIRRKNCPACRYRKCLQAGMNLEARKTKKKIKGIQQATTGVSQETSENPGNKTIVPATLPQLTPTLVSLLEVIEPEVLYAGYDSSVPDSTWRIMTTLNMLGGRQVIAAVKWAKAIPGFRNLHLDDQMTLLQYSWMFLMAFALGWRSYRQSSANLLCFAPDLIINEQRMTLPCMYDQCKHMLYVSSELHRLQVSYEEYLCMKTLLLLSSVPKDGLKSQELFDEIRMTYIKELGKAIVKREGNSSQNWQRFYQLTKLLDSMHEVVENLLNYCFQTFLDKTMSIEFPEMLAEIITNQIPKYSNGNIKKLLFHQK
Procedure, shortened: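 HeLa GR-bla reporter line; cells pre-incubated 4 h, compound in DMSO 18 h at 37 C; LiveBLAzer B/G FRET substrate 2 h RT; fluorescence intensity read-out.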

[10] = target: Glucocorticoid receptor (Homo sapiens) (UniProt P04150); test: qHTS assay to identify small molecule antagonists of the glucocorticoid receptor (GR) signaling pathway (AID 720692; active = well fitted inhibition curve with a large enough effect in the signal ratio in the repeat runs, not every such curve was filed as active; the % refers to the signal ratio)
Procedure, shortened: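 Read-out: beta-lactamase FRET substrate fluorescence, 2 h at room temperature, in HeLa cells stably carrying a GRE-driven bla reporter. Compounds were co-incubated with 5 nM dexamethasone agonist (final) for 18 h at 37 C.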

Measured: Potency

Oc1c(Cl)ccc(Cl)c1Cl
inactive: all assays above

O=S1(=O)CCCO1
inactive: all assays above

O=C1CCc2ccccc2O1
inactive: all assays above

OC[C@H]1O[C@@H]2O[C@H]3[C@H](O)[C@@H](O)[C@@H](O[C@H]4[C@H](O)[C@@H](O)[C@@H](O[C@H]5[C@H](O)[C@@H](O)[C@@H](O[C@H]6[C@H](O)[C@@H](O)[C@@H](O[C@H]7[C@H](O)[C@@H](O)[C@@H](O[C@H]1[C@H](O)[C@H]2O)O[C@@H]7CO)O[C@@H]6CO)O[C@@H]5CO)O[C@@H]4CO)O[C@@H]3CO
inactive: all assays above

CC[C@]12CCCN3CCc4c(n(c5ccccc45)[C@@](O)(C(=O)OC)C1)[C@@H]32
inactive: all assays above

COc1ccc2nc(N)sc2c1
inactive: all assays above

c1ccc2c(c1)[nH]c1ccccc12
inactive: all assays above

c1ccc2c(c1)ccc1cc3c(ccc4ccccc43)cc12
inactive: all assays above

Cc1ccc(N)c([N+](=O)[O-])c1
inactive: all assays above

CN1CCOCC1
inactive: all assays above

C=CCCCCCCCCCC
inactive: all assays above

CN(C)/N=N/c1nc[nH]c1C(N)=O
inactive: all assays above

COC(=O)c1ccc(C)cc1
inactive: all assays above

CCCCCCOCCOCCO
inactive: all assays above

COc1cc([C@H]2Oc3cc([C@H]4Oc5cc(O)cc(O)c5C(=O)[C@@H]4O)ccc3O[C@@H]2CO)ccc1O
inactive: all assays above

CC(C)(Oc1ccc(Cl)cc1)C(=O)O
inactive: all assays above

FC(F)(F)C(Cl)Br (stereo not given)
inactive: all assays above

C=CCOC(=O)C(=C)C
inactive: all assays above

NC[C@H](O)c1ccc(O)c(O)c1
inactive: all assays above

IC(I)I
inactive: all assays above

NCCS(=O)(=O)O
inactive: all assays above

O=C(O)CCCC(=O)O
inactive: all assays above

CCO[Si](CCCNC(N)=O)(OCC)OCC
inactive: all assays above
